Inconclusive results are not listed. Calls of active or inactive are those of the source. Unless noted, no stated cut-off is given here; in the data, active means inhibition above about 30%; inactive means the rest.
Key:
[1] = Her2 expression decrease, cell viability multiplex – SKBR3 breast tumor cells, AlphaScreen, ATP viability, primary screen (AID 461;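 active means Her2 level under about 52% in both replicate screens, with viability over 70% of control, limit read from the data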;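 on Her2 level: lower value means less Her2 protein in the cells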;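 on viability: percent of carrier control wells set as 100% viability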); conditions: SKBR3 Her2 protein level, 18-24 h, measured here: SKBR3 viability, ATP luminescence, at 10 µM
[2] = molecular target: Receptor tyrosine-protein kinase erbB-2 (Homo sapiens) (UniProt P04626); assay: as above; conditions: 18-24 h, at 10 µM, stronger effect = lower value
[3] = reduced viability of SK-BR-3 breast cancer cells – cell-based, 24 h, human, pilot screen (AID 572;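 active means viability at or below 10% of carrier control in both of two separate runs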;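 further: compound exposure lasted between 18 and 24 h rather than exactly 24 h; 100% = carrier-treated control wells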); conditions: SK-BR-3 viability, CellTiter-Glo luminescence, at 10 µM, stronger effect = lower value
[4] = HUVEC growth inhibition – cell-based, human, primary screen (AID 575;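 active means viability at or below 30% in both replicate assays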;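 further: 100% = median of untreated cell wells with 0.1% DMSO on each plate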); conditions: HUVEC proliferation, CellTiter-Glo luminescence, 72 h; at 10 µM; stronger effect = lower value
[5] = H69AR cell proliferation blockers – human, duplicate replicates, primary screen (AID 580;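 active means viability at or under a set limit in both replicates, limit being median viability minus 3 SD, cut at about 48% in these data, passing the limit was not always enough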;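 further: 100% = mean luminescence of untreated wells and 0% = no signal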); conditions: H69AR lung tumor cells viability, ATP luminescence, 72 h; at 10 µM; stronger effect = lower value
[6] = MRP1 drug-resistance reversers in H69AR cells – cell-based, doxorubicin co-treatment, pilot screen (AID 601;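 active means viability loss from added drug above about 55%, and viability with drug at most 40%, in both replicates, limit read from the data, passing the limit was not always enough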); conditions: CellTiter-Glo, 72 h, at 10 µM; for differential viability (reversal): stronger effect = higher value
[7] = yeast transport mutant growth inhibition pilot in 384-well plates, post-Golgi transport modulator project (AID 636; in the data active means inhibition above about 31%); conditions: absorbance 615 nm, about 18 h, stronger effect = higher value
[8] = growth suppression of yeast trafficking mutant, preliminary HTS, modulators of trafficking downstream of Golgi apparatus project, 1536-format plate, OD 615 nm (AID 637); conditions: yeast transport mutant growth, absorbance 615 nm, 18 h; stronger effect = higher value
[9] = S. cerevisiae growth inhibition in permissive medium (OD615), pilot counter-assay for S. cerevisiae lifespan shortening project, permissive growth control (AID 705;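 active means growth inhibition above 25% in both replicates, a cutoff set 3 SD above the mean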); conditions: OD615, 24 h, at 10 µM, stronger effect = higher value
[10] = S. cerevisiae growth inhibition in restrictive medium, OD615, pilot screen, restrictive growth control, yeast lifespan reduction project (AID 706;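 active means growth inhibition above a set limit, 3 SD over mean compound inhibition, in both replicates, cut at about 43% in these data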;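 further: modified DeaD lifespan yeast strain shifted to restrictive glucose medium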); conditions: OD615, 48 h, at 10 µM, stronger effect = higher value
[11] = doxorubicin toxicity protection in MRP-1 cells – H69AR cells, CellTiter-Glo, duplicate, MRP-1 activator project, pilot screen (AID 807;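 active means viability increase at or above a cutoff of the median across tested compounds plus 3 SD, cut at about 8.5% in these data, passing the limit was not always enough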;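 further: compound pretreatment 18-22 h then 72 h combined with doxorubicin; 0% = doxorubicin alone and 100% = vehicle without doxorubicin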); conditions: H69AR viability with doxorubicin, CellTiter-Glo luminescence; at 10 µM; stronger effect = higher value
[12] = viability of HCT116 without oncogenic beta-catenin – human colon tumor cells, pilot screen (AID 823;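 active means cell viability at or below a set limit in both duplicate runs, the limit being the all-compound median minus 4 SD, cut at about 23% in these data, passing the limit was not always enough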;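 further: 0% = wells killed by 20 µM Hyamine and 100% = untreated DMSO cell wells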); conditions: HCT116 beta-catenin knockout viability, CellTiter-Glo, 60 h; at 10 µM; stronger effect = lower value
[13] = viability of PTEN-null HCT116 cells – cell-based, HCT116 clonal line, CellTiter-Glo, pilot screen (AID 824;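 active means viability at or below 27.92% in each of two runs, the all-compound median minus 4 SD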;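 further: 0% = 20 µM Hyamine control and 100% = vehicle cell control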); conditions: HCT116 PTEN-deleted viability, 60 h, at 10 µM, stronger effect = lower value
[14] = RAM pathway blockade in budding yeast – dse1pr::URA3 reporter, 5-FOA selection, pilot screen (AID 869;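 active means inhibition over a set limit, the all-compound mean plus 3 SD, in both replicate runs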;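 further: 0% = DMSO wells with no growth and 100% = 10 µM 1-NA-PP1 with full growth; RAM network block rescues cells from 5-FOA so hits raise OD615 growth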); conditions: S. cerevisiae dse1pr::URA3 5-FOA growth, OD615, 2 d; at 10 µM; stronger effect = higher value; strain carries analog-sensitive mutant Cbk1 kinase
[15] = RAM signaling pathway blockade in yeast – S. cerevisiae, Pdr1DBD-CYC8 efflux-inhibited sensitized strain, primary screen (AID 1298;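 active means RAM network inhibition above 8.4% in each of two replicates, 3 SD over the compound average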;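 further: 0% = DMSO untreated cells without growth and 100% = 10 µM 1-NA-PP1 full growth; higher means more yeast growth rescued from 5-FOA killing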); conditions: S. cerevisiae cbk1-as DSE1-URA3 strain, 5-FOA growth OD615, 2 d; at 50 µM; stronger effect = higher value
[16] = H69AR cells + 2 uM doxorubicin, measured here: viability with 2 uM doxorubicin, stronger effect = lower value
[17] = H69AR cells, compound alone cytotoxicity

Chain of Receptor tyrosine-protein kinase erbB-2 (Homo sapiens) (P04626 whole entry, looked up): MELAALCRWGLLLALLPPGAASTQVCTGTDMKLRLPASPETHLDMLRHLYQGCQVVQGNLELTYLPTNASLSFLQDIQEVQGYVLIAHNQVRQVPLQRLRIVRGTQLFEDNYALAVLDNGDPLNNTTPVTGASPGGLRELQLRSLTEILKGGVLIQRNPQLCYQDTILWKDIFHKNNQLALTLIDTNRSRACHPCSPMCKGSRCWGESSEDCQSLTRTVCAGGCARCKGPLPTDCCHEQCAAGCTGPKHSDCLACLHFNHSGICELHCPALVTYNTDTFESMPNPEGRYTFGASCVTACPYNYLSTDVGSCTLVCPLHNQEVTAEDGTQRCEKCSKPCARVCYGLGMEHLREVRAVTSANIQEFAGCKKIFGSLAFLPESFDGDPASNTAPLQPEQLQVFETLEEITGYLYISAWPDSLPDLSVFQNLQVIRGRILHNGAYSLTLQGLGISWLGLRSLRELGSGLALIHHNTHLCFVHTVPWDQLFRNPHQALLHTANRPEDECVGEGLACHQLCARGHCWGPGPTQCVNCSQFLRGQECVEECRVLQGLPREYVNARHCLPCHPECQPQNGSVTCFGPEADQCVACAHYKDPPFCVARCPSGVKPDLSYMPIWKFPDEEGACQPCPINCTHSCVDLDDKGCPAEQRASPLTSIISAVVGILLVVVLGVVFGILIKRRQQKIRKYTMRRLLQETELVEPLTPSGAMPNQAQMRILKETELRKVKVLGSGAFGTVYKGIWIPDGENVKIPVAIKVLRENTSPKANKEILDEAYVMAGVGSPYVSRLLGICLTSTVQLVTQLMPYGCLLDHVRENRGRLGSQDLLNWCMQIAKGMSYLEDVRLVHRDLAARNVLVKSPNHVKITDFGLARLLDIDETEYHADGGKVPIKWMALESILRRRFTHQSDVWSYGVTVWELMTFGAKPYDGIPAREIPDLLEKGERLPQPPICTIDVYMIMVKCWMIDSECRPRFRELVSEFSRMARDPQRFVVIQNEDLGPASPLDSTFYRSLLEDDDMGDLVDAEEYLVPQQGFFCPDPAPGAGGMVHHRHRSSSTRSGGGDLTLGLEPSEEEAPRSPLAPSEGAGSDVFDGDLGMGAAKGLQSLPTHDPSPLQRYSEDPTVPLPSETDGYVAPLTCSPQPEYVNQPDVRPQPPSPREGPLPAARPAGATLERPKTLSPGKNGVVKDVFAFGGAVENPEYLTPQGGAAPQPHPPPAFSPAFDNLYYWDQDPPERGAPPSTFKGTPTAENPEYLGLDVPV

Structure (SMILES) | viability [1] [%] | Her2 level [2] | viability [3] | viability [4] | viability [5] | differential viability (reversal) ([6]; H69AR cells + 2 uM doxorubicin) | viability [6, 16] [%] | viability [6, 17] [%] | inhibition [7] | inhibition [8] | growth inhibition [9] | growth inhibition [10] | viability increase [11] | viability [12] | viability [13] | inhibition [14] | RAM network inhibition [15]
CCn1c(SCC(=O)Nc2cc(C)ccc2C)nc2c(c1=O)SC(C)C2 (stereo not given) | 90.5 | 116% (inactive) | 90.5% (inactive) | 74% (inactive) | 83.1% (inactive) | 15.4% (inactive) | 67.8 | 83.1 | -1.73% (inactive) | -0.5% (inactive) | -9.3% (inactive) | -6.79% (inactive) | -4.15% (inactive) | 93.6% (inactive) | 91.5% (inactive) | 1.16% (inactive) | 4.64% (inactive)
CCCCN(C)C(=O)c1cn(C)c2ccc(S(=O)(=O)N(C)C)cc2c1=O | 96 | 102% (inactive) | 96% (inactive) | 102% (inactive) | 102% (inactive) | 6.23% (inactive) | 95.5 | 102 | 0.13% (inactive) | -4.5% (inactive) | -3.25% (inactive) | 3.02% (inactive) | 0.32% (inactive) | 100% (inactive) | 108% (inactive) | 0.805% (inactive) | 2.99% (inactive)
CCSc1nc(O)c(CC)c(=O)n1C(C)CC (stereo not given) | 104 | 128% (inactive) | 104% (inactive) | 97.9% (inactive) | 108% (inactive) | 14.9% (inactive) | 93.2 | 108 | -6% (inactive) | -0.48% (inactive) | -9.35% (inactive) | -3.4% (inactive) | -0.54% (inactive) | 98.6% (inactive) | 93.7% (inactive) | -0.63% (inactive) | 11.3% (inactive)
COC(=O)C1=C(C)NC2=C(C(=O)CCC2)C1c1coc2ccccc2c1=O (stereo not given) | 91 | 81% (inactive) | 91% (inactive) | 97.7% (inactive) | 93% (inactive) | 2.12% (inactive) | 90.9 | 93 | -3.97% (inactive) | -1.5% (inactive) | -7.39% (inactive) | 6.02% (inactive) | -4.25% (inactive) | 89.4% (inactive) | 90.1% (inactive) | 2.04% (inactive) | 1.39% (inactive)
COc1ccc2[nH]c(C)c(CCN3C(=O)OC(C)(C)C3(C)O)c2c1 (stereo not given) | 100 | 108% (inactive) | 100% (inactive) | 102% (inactive) | 81.5% (inactive) | -10.4% (inactive) | 91.9 | 81.5 | -5.73% (inactive) | -6.67% (inactive) | 4.92% (inactive) | -5.26% (inactive) | -1.56% (inactive) | 107% (inactive) | 96.4% (inactive) | 1.92% (inactive) | 2.87% (inactive)

Source: PubChem BioAssay
